Data: PubChem BioAssay
Where “and” joins values, the source holds several entries; their conditions need not be identical. Equal entries are not always repeated. For some assays here: Results with a measured potency or affinity are listed apart. Calls of active or inactive are those of the source. Unless noted, how the calls were made is not given here.

Key:
[1] = antimalarial activity against Dd2 strain (AID 2302;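 active means growth inhibition above 50% at the single 2 µM test dose, taken to imply half-maximal potency below 2 µM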;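 further: 0% = DMSO untreated growth and 100% = chloroquine plus artemisinin killed control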); conditions: P. falciparum Dd2 in RBCs, LDH growth readout, 72 h; at 2 µM; active compounds read high
[2] = human hepatoma cell viability loss – ATP luminescence, cytotoxicity control for P. falciparum antimalarial project, primary screen (AID 2303;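 active means inhibition above 50%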;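 further: 0% = DMSO wells and 100% = digitonin-killed cells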); conditions: HepG2 viability, 24-48 h, at 10 µM, active compounds read high
[3] = target: L-lactate dehydrogenase (Plasmodium falciparum (isolate CDC / Honduras)) (UniProt Q27743); experiment: PfLDH activity inhibition – cell lysate, 3D7 strain, counter-screen for P. falciparum growth inhibition project (AID 2304);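 further: 0% = vehicle and 100% = reference inhibitor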; conditions: P. falciparum 3D7 crude extract, LDH APAD/NBT absorbance; at 2 µM; active compounds read high
Sequence of L-lactate dehydrogenase (Plasmodium falciparum (isolate CDC / Honduras)) (Q27743 whole entry, looked up): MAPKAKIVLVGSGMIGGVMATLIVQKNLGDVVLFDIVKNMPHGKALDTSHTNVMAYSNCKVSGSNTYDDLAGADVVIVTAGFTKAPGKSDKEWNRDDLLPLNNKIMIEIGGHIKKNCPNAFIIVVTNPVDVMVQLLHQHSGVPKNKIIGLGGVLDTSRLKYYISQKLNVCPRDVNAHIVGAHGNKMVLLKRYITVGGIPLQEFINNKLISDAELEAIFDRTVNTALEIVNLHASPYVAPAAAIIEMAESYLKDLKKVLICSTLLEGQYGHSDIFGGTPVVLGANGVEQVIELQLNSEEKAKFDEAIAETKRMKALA

[4] = inhibition of 3D7 malaria parasite growth – strain 3D7 (AID 2306);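 further: 0% = DMSO wells and 100% = chloroquine plus artemisinin control wells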; conditions: P. falciparum 3D7 erythrocytic growth, LDH absorbance, 72 h; at 2 µM; active compounds read high
[5] = target: Calcium-dependent protein kinase 1 (Plasmodium falciparum (isolate 3D7)) (UniProt P62344); experiment: PfCDPK1 kinase inhibitors, biochemical, TCAMS library (AID 1159585; cut-off not given, nearly all actives have IC50 up to about 0.98 µM;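 further: inhibitors leave more ATP so luminescence rises with inhibition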); conditions: recombinant PfCDPK1, Kinase-Glo ATP depletion luminescence
Sequence of Calcium-dependent protein kinase 1 (Plasmodium falciparum (isolate 3D7)) (P62344 whole entry, looked up): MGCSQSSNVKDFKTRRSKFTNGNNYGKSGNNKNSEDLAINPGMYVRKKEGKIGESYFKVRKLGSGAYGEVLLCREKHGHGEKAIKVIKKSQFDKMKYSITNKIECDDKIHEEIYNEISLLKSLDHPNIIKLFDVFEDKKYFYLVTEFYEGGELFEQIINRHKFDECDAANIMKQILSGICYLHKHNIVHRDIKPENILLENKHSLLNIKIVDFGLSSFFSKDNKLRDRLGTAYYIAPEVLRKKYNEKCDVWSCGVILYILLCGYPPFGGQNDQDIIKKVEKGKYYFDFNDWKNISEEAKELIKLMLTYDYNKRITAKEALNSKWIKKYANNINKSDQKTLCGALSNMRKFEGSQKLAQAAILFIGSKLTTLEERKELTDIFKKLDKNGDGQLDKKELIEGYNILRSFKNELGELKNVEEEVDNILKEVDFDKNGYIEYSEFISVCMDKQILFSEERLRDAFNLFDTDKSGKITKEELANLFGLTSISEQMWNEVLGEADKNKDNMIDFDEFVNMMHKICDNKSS

[6] = target: Plasmodium falciparum protein kinase 6 (PK6, PF3D7_1337100) (UniProt Q8IDW1); experiment: PfPK6 kinase inhibitors, biochemical, TCAMS library (AID 1159586); conditions: recombinant PfPK6, Kinase-Glo ATP depletion luminescence
Sequence of Plasmodium falciparum protein kinase 6 (PK6, PF3D7_1337100) (Q8IDW1 1-305): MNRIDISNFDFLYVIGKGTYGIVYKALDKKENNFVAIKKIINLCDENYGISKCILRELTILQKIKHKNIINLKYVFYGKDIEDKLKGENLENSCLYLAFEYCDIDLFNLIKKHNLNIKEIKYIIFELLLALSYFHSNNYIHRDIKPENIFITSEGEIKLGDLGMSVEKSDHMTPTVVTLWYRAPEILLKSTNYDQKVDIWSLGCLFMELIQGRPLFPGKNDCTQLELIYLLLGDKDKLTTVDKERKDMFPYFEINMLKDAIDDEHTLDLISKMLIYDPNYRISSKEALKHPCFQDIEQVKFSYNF

[7] = target: Protein kinase 7 (PK7), Plasmodium falciparum 3D7 (PF3D7_0213400) (UniProt Q7YTF7); experiment: inhibition of Plasmodium PK7 catalytic activity – biochemical, TCAMS antimalarial set, Kinase-Glo luminescence (AID 1159587); conditions: recombinant PfPK7, Kinase-Glo ATP depletion luminescence
Sequence of Protein kinase 7 (PK7), Plasmodium falciparum 3D7 (PF3D7_0213400) (Q7YTF7 1-343): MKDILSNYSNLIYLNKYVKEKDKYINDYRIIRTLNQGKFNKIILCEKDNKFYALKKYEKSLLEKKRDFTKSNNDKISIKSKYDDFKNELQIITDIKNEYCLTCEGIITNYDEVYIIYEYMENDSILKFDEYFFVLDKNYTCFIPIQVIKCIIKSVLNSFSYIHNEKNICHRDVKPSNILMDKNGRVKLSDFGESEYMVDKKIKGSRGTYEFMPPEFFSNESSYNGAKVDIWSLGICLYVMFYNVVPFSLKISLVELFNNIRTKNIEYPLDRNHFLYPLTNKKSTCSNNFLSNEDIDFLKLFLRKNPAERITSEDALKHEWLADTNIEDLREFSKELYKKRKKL

[8] = target: Calcium-dependent protein kinase 4 (Plasmodium falciparum (isolate 3D7)) (UniProt Q8IBS5); experiment: PfCDPK4 kinase inhibitors, biochemical, TCAMS library (AID 1159588; cut-off not given, nearly all actives have IC50 up to about 0.91 µM); conditions: recombinant PfCDPK4, Kinase-Glo ATP depletion luminescence
Sequence of Calcium-dependent protein kinase 4 (Plasmodium falciparum (isolate 3D7)) (Q8IBS5 whole entry, looked up): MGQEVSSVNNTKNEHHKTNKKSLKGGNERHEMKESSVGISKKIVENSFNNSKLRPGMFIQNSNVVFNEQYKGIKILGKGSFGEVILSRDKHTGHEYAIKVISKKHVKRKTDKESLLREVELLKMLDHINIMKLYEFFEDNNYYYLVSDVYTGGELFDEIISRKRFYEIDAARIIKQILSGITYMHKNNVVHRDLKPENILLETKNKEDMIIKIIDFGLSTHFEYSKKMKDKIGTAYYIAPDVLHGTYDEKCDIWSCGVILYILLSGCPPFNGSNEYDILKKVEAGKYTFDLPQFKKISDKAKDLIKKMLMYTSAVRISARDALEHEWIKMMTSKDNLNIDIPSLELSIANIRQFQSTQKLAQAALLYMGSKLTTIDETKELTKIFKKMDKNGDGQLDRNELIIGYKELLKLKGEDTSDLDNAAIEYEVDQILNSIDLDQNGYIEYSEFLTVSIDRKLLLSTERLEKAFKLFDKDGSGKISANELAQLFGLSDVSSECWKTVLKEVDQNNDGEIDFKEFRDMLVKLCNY

COc1cccc(C(=O)C2CC2CN2CC=C(c3c(C)[nH]c4ccccc34)CC2)c1 (configuration not stated)
active: growth inhibition [1] 87% | growth inhibition [4] 92%
inactive: inhibition [2] 13% | inhibition [3] -8% | outcome [5] | outcome [6] | outcome [7] | outcome [8]

CC[C@H]1CN2CC[C@H]1C[C@H]2[C@H](O)c1cc(N2CCCC(C(=O)N(CC)CC)C2)nc2ccc(OC)cc12 (some centres not stated)
active: growth inhibition [1] 99% | growth inhibition [4] 101%
inactive: inhibition [2] -13% | inhibition [3] -2% | outcome [5] | outcome [6] | outcome [7] | outcome [8]

CC(Cc1ccc(NC(=O)[C@H](C)NCCc2cccc(Cl)c2)cc1)NCCc1cccc(Cl)c1 (some centres not stated)
active: growth inhibition [1] 54% | inhibition [2] 99% | growth inhibition [4] 100%
inactive: inhibition [3] 2% | outcome [5] | outcome [6] | outcome [7] | outcome [8]

CN(c1cc(NC(=O)c2cccs2)ccn1)C1CCN(Cc2cccc(F)c2)CC1
inactive: inhibition [2] -1% | inhibition [3] 4% | outcome [5] | outcome [6] | outcome [7] | outcome [8]
active: growth inhibition [1] 95% | growth inhibition [4] 94%

COc1cc(C=CC(=O)N2CCC(CN3CCC(c4c[nH]c5ccccc45)CC3)CC2)cc(OC)c1
inactive: growth inhibition [1] 8% | inhibition [2] 19% | inhibition [3] 4% | outcome [5] | outcome [6] | outcome [7] | outcome [8]
active: growth inhibition [4] 95%

COc1ccc2[nH]cc(C3=CCN(Cc4ccccc4)CC3)c2c1
inactive: inhibition [3] -5% | outcome [5] | outcome [6] | outcome [7] | outcome [8]
active: growth inhibition [1] 84% | inhibition [2] 51% | growth inhibition [4] 90%

COc1cc(CC(C)NCC(O)c2cccc(C(F)(F)F)c2)ccc1OCc1ccccc1 (configuration not stated)
active: growth inhibition [1] 71% | growth inhibition [4] 93%
inactive: inhibition [2] 2% | inhibition [3] 2% | outcome [5] | outcome [6] | outcome [7] | outcome [8]

O=C(NC1CCC(CN2CCC(c3c[nH]c4ccccc34)CC2)CC1)c1cc(-c2ccccc2Cl)n(-c2cccc(Cl)c2)n1 (configuration not stated)
inactive: growth inhibition [1] 24% | inhibition [3] 4% | outcome [5] | outcome [6] | outcome [7] | outcome [8]
active: inhibition [2] 58% | growth inhibition [4] 95%

COc1ccc(CC(C)NCC(O)c2cccc(Cl)c2F)cc1 (configuration not stated)
active: growth inhibition [1] 59% | growth inhibition [4] 88%
inactive: inhibition [2] 3% | inhibition [3] -6% | outcome [5] | outcome [6] | outcome [7] | outcome [8]

CN1CC=C(c2csc3ccc(NC(=O)Nc4ccc(-c5ccncc5)c(Cl)c4)cc23)CC1
inactive: inhibition [2] 10% | inhibition [3] 6% | outcome [5] | outcome [6] | outcome [7] | outcome [8]
active: growth inhibition [1] 101% | growth inhibition [4] 102%

CC[C@H]1CN2CCc3cc(OC)c(OC)cc3[C@@H]2C[C@@H]1C[C@H]1NCCc2c1cc(OC)c(OC)c2Br
inactive: inhibition [2] 45% | inhibition [3] -1% | outcome [5] | outcome [6] | outcome [7] | outcome [8]
active: growth inhibition [1] 97% | growth inhibition [4] 99%

CCOc1ccc2nccc([C@@H](O)[C@@H]3C[C@@H]4CCN3C[C@@H]4CC)c2c1
active: growth inhibition [1] 99% and 51% | growth inhibition [4] 98% and 99%
inactive: inhibition [2] 24% and 1% | inhibition [3] 2% and -2% | outcome [5] | outcome [6] | outcome [7] | outcome [8]

O=C(/C=C/c1ccc(Cl)c(Cl)c1)NCc1ccc(CN2CCC(c3c[nH]c4ccccc34)CC2)cc1
inactive: inhibition [3] -2% | outcome [5] | outcome [6] | outcome [7] | outcome [8]
active: growth inhibition [1] 86% | inhibition [2] 59% | growth inhibition [4] 101%

O=C(/C=C/c1ccc(Cl)c(Cl)c1)N1CCC(CN2CCC(c3cn(CC(=O)N4CCCCC4)c4ccccc34)CC2)CC1
active: growth inhibition [1] 65% | inhibition [2] 52% | growth inhibition [4] 100%
inactive: inhibition [3] -2% | outcome [5] | outcome [6] | outcome [7] | outcome [8]

CC[C@H]1CN2CC[C@H]1C[C@H]2[C@H](O)c1ccnc2ccc(C#N)cc12
active: growth inhibition [1] 55% | growth inhibition [4] 100%
inactive: inhibition [2] 0% | inhibition [3] 5% | outcome [5] | outcome [6] | outcome [7] | outcome [8]

Cc1ccc(C[C@@H](C)NC[C@H](O)c2cccc(C(F)(F)F)c2)cc1
inactive: inhibition [2] 10% and 6% | inhibition [3] -4% and 1% | outcome [5] | outcome [6] | outcome [7] | outcome [8]
active: growth inhibition [1] 79% and 97% | growth inhibition [4] 101% and 99%

O=[N+]([O-])c1ccc(Oc2c(Cl)cc(S(=O)(=O)N3CCC(CN4CCC(c5c[nH]c6ccccc56)CC4)CC3)cc2Cl)c(Cl)c1
active: growth inhibition [1] 83% | growth inhibition [4] 100%
inactive: inhibition [2] 43% | inhibition [3] -1% | outcome [5] | outcome [6] | outcome [7] | outcome [8]

CC(=O)N(Cc1ccccc1-c1cccc(CNCc2ccc3c(c2)OCO3)c1)C1CCN(Cc2ccccc2)CC1
active: growth inhibition [4] 85%
inactive: growth inhibition [1] 44% | inhibition [2] 17% | inhibition [3] -3% | outcome [5] | outcome [6] | outcome [7] | outcome [8]

CCCCCc1cc(O)c2c(c1)OC(C)(C)CC2C1=CCN(Cc2cnc3ccccc3c2)CC1 (configuration not stated)
inactive: inhibition [2] 27% | inhibition [3] 0% | outcome [5] | outcome [6] | outcome [7] | outcome [8]
active: growth inhibition [1] 98% | growth inhibition [4] 98%
